What all share (assay): DAPPL (digital affinity profiling via proximity ligation, sequencing); 10 mM Tris-HCl pH 7.5, 50 mM NaCl, 1 mM DTT, 4% glycerol, room temperature, 30 min; GST-TFs on glutathione beads, 16-mer random dsDNA library, 0.1% formaldehyde crosslink after washing; high values mean tight binding
The target of assay [1] is T1, FLI1 (Homo sapiens, UniProt Q01543 1-452).
T1 sequence: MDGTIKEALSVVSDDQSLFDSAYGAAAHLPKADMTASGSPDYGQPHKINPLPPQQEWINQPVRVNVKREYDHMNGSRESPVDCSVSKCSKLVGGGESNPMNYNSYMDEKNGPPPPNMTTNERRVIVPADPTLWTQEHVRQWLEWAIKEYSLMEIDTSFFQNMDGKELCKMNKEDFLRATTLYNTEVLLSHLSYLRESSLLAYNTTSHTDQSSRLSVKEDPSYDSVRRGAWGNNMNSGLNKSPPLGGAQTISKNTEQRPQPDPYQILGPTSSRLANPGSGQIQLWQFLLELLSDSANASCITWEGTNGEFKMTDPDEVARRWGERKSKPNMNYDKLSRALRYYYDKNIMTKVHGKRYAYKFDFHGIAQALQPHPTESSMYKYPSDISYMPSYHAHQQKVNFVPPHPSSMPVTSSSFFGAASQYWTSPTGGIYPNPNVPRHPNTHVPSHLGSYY
The following applies: protein: recombinant; tags: N-terminal GST; dsDNA, one strand shown. The gist of the method:
(§1)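 Yeast served to express human transcription factors as GST fusions, which were then captured on glutathione beads and labelled with DNA barcodes. Pooled with a tag-only sample, they were incubated with 200 nmole of a 16-mer random double-stranded DNA library for 30 min at room temperature in Tris/NaCl/DTT/glycerol buffer, washed, crosslinked with 0.1% formaldehyde, ligated by proximity, amplified by PCR and sequenced. Dividing each hexamer's read frequency for a factor by its frequency for the tag-only sample gives the binding signal.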

Assay [2] has as its target T2, ELK1 (Homo sapiens, UniProt P19419 1-428).
T2 sequence: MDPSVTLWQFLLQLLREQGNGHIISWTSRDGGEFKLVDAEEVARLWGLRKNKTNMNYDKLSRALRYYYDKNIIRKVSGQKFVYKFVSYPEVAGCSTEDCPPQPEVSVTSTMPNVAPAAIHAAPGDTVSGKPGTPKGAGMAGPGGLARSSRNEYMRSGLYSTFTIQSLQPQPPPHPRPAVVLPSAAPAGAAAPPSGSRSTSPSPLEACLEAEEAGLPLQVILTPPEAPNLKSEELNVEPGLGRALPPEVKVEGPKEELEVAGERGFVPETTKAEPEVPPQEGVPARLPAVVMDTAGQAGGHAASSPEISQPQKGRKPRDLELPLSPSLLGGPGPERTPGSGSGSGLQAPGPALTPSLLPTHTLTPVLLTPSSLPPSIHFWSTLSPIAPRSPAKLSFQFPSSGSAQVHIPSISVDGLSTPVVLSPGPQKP
The following applies: protein: recombinant; tags: N-terminal GST; dsDNA, one strand shown. The gist of the method:
as §1

The target in assay [3] is T3, GABPA (Homo sapiens, UniProt Q06546 1-454).
T3 sequence: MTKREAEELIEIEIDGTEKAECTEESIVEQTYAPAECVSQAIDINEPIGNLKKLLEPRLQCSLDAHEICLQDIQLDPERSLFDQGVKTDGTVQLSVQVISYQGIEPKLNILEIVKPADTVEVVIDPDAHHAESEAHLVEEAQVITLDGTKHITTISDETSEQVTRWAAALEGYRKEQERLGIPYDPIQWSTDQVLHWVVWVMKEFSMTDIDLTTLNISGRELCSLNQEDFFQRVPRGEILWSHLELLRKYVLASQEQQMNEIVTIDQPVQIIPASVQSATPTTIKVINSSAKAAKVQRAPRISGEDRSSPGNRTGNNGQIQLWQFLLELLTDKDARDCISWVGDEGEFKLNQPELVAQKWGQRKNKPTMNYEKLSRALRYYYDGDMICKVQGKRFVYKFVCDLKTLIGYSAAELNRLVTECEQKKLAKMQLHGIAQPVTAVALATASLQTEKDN
The following applies: protein: recombinant; tags: N-terminal GST; dsDNA, one strand shown. The gist of the method: as §1

For assay [4], the target named is T4, ERG (Homo sapiens, UniProt P11308 1-479).
T4 sequence: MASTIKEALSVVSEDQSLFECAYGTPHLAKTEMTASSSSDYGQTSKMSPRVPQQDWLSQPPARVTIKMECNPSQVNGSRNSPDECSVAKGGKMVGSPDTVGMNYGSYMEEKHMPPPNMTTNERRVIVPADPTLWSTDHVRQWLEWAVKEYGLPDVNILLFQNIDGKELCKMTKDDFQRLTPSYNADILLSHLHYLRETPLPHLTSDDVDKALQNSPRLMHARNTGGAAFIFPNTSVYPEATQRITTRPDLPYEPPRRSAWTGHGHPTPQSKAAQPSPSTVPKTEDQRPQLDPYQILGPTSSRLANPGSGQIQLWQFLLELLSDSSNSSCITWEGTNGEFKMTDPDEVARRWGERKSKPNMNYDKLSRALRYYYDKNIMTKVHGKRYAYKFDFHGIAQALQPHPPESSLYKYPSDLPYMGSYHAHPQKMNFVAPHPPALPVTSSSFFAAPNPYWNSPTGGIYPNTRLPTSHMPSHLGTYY
The following applies: protein: recombinant; tags: N-terminal GST; dsDNA, one strand shown. The gist of the method:
as §1

Assay [5] addresses ELF1 (Homo sapiens, UniProt P32519 1-619). The following applies: protein: recombinant; tags: N-terminal GST; dsDNA, one strand shown. In short, it runs like this: as §1
Assay [6] concerns the target T5, EHF (Homo sapiens, UniProt Q9NZC4 1-300).
T5 sequence: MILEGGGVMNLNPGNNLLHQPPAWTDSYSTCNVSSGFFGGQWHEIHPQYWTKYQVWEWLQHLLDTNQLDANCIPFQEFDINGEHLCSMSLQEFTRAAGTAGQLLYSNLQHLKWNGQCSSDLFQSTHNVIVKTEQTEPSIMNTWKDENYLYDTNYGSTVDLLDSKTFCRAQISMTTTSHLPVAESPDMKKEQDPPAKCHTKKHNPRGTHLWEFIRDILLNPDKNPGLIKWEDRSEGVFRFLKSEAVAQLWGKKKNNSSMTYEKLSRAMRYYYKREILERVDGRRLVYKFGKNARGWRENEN
The following applies: protein: recombinant; tags: N-terminal GST; dsDNA, one strand shown. In short, it runs like this: as §1

Assay [7] addresses SPI1 (Homo sapiens, UniProt P17947 1-270). The following applies: protein: recombinant; tags: N-terminal GST; dsDNA, one strand shown. In short, it runs like this:
as §1

The target in assay [8] is SPIB (Homo sapiens, UniProt Q01892 1-262). The following applies: protein: recombinant; tags: N-terminal GST; dsDNA, one strand shown. The gist of the method:
as §1

Assay [9] has as its target T6, ELK3 (Homo sapiens, UniProt P41970 1-407).
T6 sequence: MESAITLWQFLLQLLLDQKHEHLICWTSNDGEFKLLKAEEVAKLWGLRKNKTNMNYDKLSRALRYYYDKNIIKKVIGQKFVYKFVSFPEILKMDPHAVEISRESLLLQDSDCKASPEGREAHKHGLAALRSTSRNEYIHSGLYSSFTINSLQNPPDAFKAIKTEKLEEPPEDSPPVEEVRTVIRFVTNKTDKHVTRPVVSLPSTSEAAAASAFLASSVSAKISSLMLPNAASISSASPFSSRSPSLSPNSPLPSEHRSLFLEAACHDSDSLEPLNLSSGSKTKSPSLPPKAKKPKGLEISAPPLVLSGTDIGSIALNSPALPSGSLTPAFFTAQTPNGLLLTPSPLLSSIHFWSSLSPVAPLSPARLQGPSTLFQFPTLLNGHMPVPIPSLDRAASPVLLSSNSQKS
The following applies: protein: recombinant; tags: N-terminal GST; dsDNA, one strand shown. The gist of the method: as §1

Assay [10] deals with T7, FEV (Homo sapiens, UniProt Q99581 1-238).
T7 sequence: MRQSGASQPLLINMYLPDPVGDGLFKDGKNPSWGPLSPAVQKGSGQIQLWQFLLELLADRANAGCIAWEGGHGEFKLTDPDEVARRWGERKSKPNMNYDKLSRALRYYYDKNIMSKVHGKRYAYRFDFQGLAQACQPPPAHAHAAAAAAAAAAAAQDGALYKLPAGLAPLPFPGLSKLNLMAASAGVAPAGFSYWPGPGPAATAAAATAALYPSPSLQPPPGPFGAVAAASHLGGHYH
The following applies: protein: recombinant; tags: N-terminal GST; dsDNA, one strand shown. The gist of the method:
as §1

In assay [11] the target is ETV5 (Homo sapiens, UniProt P41161 1-510). The following applies: protein: recombinant; tags: N-terminal GST; dsDNA, one strand shown. In short, it runs like this: as §1
In assay [12] the target is HSF1 (Homo sapiens, UniProt Q00613 1-529). The following applies: protein: recombinant; tags: N-terminal GST; chain copies: 3; dsDNA, one strand shown. The gist of the method: as §1
Assay [13] addresses T8, SPIC (Homo sapiens, UniProt Q8N5J4 1-248).
T8 sequence: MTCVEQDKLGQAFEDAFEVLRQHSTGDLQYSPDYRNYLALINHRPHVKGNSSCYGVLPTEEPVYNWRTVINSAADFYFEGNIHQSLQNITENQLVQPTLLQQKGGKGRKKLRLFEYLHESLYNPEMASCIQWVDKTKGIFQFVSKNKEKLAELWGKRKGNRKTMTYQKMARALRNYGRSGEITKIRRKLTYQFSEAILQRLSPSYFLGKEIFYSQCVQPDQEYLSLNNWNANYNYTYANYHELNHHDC
The following applies: protein: recombinant; tags: N-terminal GST; dsDNA, one strand shown. The gist of the method: as §1

Assay [14] concerns the target ELF4 (Homo sapiens, UniProt Q99607 1-663). The following applies: protein: recombinant; tags: N-terminal GST; dsDNA, one strand shown. The gist of the method:
as §1

Assay [15] deals with T9, ELK4 (Homo sapiens, UniProt P28324-2 1-405).
T9 sequence: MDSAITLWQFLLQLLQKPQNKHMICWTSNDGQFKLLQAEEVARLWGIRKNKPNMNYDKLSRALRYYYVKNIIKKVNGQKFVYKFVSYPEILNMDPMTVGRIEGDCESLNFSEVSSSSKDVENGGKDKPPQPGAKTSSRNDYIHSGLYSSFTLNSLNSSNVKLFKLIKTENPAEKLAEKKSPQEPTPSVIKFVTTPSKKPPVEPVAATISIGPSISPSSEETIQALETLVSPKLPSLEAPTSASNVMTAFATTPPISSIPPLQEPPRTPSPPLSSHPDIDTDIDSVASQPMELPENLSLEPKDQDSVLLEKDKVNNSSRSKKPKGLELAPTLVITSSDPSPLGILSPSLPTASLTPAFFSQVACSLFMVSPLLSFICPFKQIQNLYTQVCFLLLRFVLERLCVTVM
The following applies: protein: recombinant; tags: N-terminal GST; dsDNA, one strand shown. The gist of the method: as §1

In assay [16] the target is T10, ETV2 (Homo sapiens, UniProt O00321 1-342).
T10 sequence: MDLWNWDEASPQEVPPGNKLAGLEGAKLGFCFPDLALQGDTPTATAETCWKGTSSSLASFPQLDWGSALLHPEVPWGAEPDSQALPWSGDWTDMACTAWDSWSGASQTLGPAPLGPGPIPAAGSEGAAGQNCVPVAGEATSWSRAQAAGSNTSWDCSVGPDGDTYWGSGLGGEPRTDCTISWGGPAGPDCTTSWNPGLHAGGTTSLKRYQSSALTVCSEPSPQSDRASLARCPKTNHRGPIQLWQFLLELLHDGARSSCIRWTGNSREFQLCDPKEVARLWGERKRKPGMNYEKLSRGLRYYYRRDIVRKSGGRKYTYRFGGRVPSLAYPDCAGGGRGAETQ
The following applies: protein: recombinant; tags: N-terminal GST; dsDNA, one strand shown. In short, it runs like this:
as §1

Assay [17] addresses T11, ELF3 (Homo sapiens, UniProt P78545 1-371).
T11 sequence: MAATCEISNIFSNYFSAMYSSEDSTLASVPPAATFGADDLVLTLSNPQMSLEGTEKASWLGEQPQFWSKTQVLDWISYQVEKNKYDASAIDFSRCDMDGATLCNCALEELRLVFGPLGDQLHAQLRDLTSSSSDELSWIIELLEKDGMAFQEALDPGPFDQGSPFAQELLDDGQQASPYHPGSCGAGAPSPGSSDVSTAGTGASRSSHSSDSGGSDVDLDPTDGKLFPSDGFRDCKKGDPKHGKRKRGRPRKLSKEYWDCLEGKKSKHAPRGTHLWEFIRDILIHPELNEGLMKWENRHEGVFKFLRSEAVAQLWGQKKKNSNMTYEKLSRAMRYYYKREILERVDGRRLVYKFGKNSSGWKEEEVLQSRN
The following applies: protein: recombinant; tags: N-terminal GST; dsDNA, one strand shown. The gist of the method: as §1

In assay [18] the target is CRX (Homo sapiens, UniProt O43186 1-299). The following applies: protein: recombinant; tags: N-terminal GST; dsDNA, one strand shown. In short, it runs like this: as §1
In assay [19] the target is ETV1 (Homo sapiens, UniProt P50549 1-477). The following applies: protein: recombinant; tags: N-terminal GST; dsDNA, one strand shown. The gist of the method:
as §1

Chain of HSF1 (Q00613 whole entry): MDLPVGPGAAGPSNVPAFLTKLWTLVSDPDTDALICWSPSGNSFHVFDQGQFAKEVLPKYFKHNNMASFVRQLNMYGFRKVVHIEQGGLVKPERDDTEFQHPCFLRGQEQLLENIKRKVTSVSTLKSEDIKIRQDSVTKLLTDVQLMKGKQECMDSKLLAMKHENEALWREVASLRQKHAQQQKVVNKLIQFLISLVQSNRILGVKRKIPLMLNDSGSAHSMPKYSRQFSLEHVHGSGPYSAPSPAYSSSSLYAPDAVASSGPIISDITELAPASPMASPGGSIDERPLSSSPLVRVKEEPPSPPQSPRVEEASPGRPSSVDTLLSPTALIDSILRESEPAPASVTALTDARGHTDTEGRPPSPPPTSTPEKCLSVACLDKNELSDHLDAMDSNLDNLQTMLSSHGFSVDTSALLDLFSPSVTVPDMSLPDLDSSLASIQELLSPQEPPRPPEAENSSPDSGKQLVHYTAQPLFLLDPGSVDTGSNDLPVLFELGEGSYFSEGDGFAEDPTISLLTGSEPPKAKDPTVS
Chain of ETV1 (P50549 whole entry): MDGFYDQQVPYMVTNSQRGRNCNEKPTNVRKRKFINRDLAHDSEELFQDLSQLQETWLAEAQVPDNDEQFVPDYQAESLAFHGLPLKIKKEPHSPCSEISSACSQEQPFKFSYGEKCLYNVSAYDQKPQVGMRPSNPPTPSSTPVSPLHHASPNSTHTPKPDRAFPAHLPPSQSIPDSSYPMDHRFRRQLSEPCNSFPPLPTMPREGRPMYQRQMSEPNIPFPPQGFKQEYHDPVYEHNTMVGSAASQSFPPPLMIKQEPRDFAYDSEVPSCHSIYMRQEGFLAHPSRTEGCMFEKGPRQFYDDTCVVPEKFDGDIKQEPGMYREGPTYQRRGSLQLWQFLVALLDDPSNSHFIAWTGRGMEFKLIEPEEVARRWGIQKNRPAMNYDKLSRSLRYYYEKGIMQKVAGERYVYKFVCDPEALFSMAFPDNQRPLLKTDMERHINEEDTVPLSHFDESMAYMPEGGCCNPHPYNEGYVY
Chain of ELF4 (Q99607 whole entry): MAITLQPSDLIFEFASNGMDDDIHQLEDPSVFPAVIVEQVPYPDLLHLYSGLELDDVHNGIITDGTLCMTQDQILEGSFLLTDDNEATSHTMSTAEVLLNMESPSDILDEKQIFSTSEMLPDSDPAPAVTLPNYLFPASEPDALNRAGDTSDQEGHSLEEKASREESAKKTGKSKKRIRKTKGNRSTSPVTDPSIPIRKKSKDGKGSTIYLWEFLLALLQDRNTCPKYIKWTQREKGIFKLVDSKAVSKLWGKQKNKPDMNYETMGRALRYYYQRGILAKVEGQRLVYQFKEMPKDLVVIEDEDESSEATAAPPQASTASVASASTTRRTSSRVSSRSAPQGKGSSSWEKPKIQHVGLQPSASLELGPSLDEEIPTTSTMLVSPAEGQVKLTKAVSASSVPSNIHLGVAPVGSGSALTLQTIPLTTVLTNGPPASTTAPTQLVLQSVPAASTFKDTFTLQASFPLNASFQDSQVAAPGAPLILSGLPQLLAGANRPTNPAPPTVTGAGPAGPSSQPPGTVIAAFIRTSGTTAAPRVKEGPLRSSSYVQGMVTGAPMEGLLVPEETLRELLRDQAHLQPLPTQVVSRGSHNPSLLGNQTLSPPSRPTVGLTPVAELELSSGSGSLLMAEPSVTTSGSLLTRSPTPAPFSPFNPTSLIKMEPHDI
Chain of ETV5 (P41161 whole entry): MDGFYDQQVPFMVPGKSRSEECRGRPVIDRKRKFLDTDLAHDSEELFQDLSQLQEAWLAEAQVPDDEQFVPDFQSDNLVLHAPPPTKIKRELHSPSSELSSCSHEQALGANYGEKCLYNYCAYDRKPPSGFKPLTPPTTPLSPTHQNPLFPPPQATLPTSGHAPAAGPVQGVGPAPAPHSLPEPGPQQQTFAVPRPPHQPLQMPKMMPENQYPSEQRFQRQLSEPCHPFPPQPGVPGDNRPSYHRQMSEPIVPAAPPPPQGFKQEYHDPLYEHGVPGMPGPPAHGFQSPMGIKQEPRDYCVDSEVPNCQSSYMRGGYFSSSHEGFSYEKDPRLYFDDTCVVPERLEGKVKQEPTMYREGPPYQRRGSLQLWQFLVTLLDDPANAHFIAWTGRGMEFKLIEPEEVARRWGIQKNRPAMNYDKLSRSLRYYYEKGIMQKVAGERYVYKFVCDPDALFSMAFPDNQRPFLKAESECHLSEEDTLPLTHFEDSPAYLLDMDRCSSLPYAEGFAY
Chain of SPIB (Q01892 whole entry): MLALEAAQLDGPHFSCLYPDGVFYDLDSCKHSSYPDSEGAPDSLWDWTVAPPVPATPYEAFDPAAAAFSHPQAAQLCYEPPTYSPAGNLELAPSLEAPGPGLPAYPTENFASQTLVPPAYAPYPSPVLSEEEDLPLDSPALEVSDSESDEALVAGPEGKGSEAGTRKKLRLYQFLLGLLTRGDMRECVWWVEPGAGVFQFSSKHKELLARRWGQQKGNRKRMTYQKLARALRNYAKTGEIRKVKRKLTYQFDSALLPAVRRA
Chain of ELF1 (P32519 whole entry): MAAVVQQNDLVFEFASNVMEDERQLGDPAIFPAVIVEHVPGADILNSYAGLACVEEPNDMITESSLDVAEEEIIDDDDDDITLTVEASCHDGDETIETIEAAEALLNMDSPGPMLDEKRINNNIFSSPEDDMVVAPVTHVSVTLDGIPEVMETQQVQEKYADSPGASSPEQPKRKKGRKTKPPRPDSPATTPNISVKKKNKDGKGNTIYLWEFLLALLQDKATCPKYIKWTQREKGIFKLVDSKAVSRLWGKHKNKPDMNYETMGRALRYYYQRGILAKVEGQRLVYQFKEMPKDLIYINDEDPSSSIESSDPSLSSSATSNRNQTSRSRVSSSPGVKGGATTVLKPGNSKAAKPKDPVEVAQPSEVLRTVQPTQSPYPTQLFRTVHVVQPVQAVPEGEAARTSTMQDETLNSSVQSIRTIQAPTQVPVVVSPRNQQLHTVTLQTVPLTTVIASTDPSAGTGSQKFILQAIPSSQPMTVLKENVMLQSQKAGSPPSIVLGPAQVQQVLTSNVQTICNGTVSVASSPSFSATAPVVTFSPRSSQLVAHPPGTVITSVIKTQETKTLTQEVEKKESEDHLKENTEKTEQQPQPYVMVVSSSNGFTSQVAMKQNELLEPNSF
Chain of CRX (O43186 whole entry): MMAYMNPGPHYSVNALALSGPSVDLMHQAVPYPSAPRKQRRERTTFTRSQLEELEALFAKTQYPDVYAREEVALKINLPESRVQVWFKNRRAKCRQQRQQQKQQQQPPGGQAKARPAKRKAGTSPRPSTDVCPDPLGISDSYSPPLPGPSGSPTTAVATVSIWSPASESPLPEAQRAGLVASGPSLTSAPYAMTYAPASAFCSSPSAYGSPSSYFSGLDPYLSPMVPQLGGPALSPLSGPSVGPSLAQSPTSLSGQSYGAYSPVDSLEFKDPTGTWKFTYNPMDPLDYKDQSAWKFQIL

In the case of ACCATA, the binding signal in [1] was 1.2 fold enrichment (6-mer frequency, TF over GST control); in assay [2], 1.16 fold enrichment (6-mer frequency, TF over GST control); in [3], 1.12 fold enrichment (6-mer frequency, TF over GST control); in assay [4], 1.19 fold enrichment (6-mer frequency, TF over GST control); in [5], 1.16 fold enrichment (6-mer frequency, TF over GST control); in assay [6], 1.12 fold enrichment (6-mer frequency, TF over GST control). The binding signal is 1.13 fold enrichment (6-mer frequency, TF over GST control) in assay [7]; 1.19 fold enrichment (6-mer frequency, TF over GST control) in [8]; 1.22 fold enrichment (6-mer frequency, TF over GST control) in assay [9]; 1.17 fold enrichment (6-mer frequency, TF over GST control) in assay [10]; 1.21 fold enrichment (6-mer frequency, TF over GST control) in assay [11]; 1.08 fold enrichment (6-mer frequency, TF over GST control) in assay [12]. In addition, the binding signal in assay [13] is 1.22 fold enrichment (6-mer frequency, TF over GST control); in assay [14], 1.21 fold enrichment (6-mer frequency, TF over GST control); in assay [15], 1.31 fold enrichment (6-mer frequency, TF over GST control); in assay [16], 1.17 fold enrichment (6-mer frequency, TF over GST control); in assay [17], 1.14 fold enrichment (6-mer frequency, TF over GST control); in assay [18] it was 1.14 fold enrichment (6-mer frequency, TF over GST control). In addition, in assay [19], the binding signal was 1.09 fold enrichment (6-mer frequency, TF over GST control).

For the origin of these results see paper PMC7862700, “An all-to-all approach to the identification of sequence-specific readers for epigenetic DNA modifications on cytosine”.
